Luciferase inh: inhibitors of firefly (Photinus pyralis) luciferase | P08659 | purified P. pyralis luciferase, luminescence, biochemical | Potency, µM (titrated, usually from 115 µM), actives largely listed as inhibitors | hit rate 2.5% among 76,000; further: on the % scale 0 is the no-effect control and ±100 the full control effect; nearly all actives have a fitted effect of over 65% in size
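Purified P. pyralis luciferase (10nM final) in 50mM Tris acetate pH 7.5, 10mM Mg acetate, 0.01% Tween-20, 0.05% BSA with 10uM D-luciferin and 10uM ATP. Compounds titrated qHTS. Luminescence imaged on CCD.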
HEK293 tox: kills HEK 293 cells | hit rate 6.6% among 94,000 | Potency, µM (series often up to 115 µM), for the others: at the top dose activity change, negative = cytotoxicity, actives largely listed as inhibitors | HEK 293 viability, ATP luminescence (CellTiter-Glo), 48-72 h; further: on the % scale 0 is the no-effect control and ±100 the full control effect; nearly all actives have a fitted effect of over 60% in size
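HEK 293 seeded at 250 cells/well receive compound via pintool. After 48 or 72 hr at 37 degree Celsius, 5% CO2 and 95% humidity, CellTiter-Glo is dispensed and luminescence read following 10 min at room temperature.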
hNpr1 antagonist: blocks ANP-stimulated signaling of human Npr1 receptor; P16066; HEK293 hNpr1 GloSensor cGMP, ANP-stimulated luminescence; Potency, µM (doses to about 46.3 µM), inactives show top-dose activity change, negative = inhibition, usual class: inhibitors; hit rate 1.6% among 76,000; AID 1347048; calls by dose curve; further: on the % scale 0 is the no-effect control and ±100 the full control effect; nearly all actives have a fitted effect of over 60% in size
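Compound pre-incubated 30 min at room temperature on GloSensor-loaded HEK293 cells stably carrying hNpr1 and the pGS-40F cGMP biosensor. Stimulation uses hNppA at 0.1 nM final; luminescence is taken at baseline and 20 min post-agonist.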
3T3 cytotox: kills NIH 3T3 cells; NIH 3T3 viability, CellTiter-Glo ATP luminescence, 48-72 h; Potency, µM (highest dose often 96.7 µM), for inactives: at the top dose activity change, negative = cytotoxicity, usual class: inhibitors; hit rate 4.3% among 94,000; further: on the % scale 0 is the no-effect control and ±100 the full control effect; nearly all actives have a fitted effect of over 55% in size
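First NIH 3T3 cells are plated at 400 cells/well; next compound is pinned in; then plates incubate 48 or 72 hr at 37 °C; finally CellTiter-Glo is added and luminescence read after 10 min.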
Npr1 antag conf: confirmation of human Npr1 natriuretic peptide receptor antagonists; shares compounds with hNpr1 antagonist; HEK293 hNpr1 cGMP GloSensor luminescence, ANP-stimulated; Potency, µM (highest dose often 57.6 µM), inactives show at the highest dose activity change, negative = inhibition, usual class: inhibitors; hit rate 76% among 1,400; AID 1347044; calls by dose curve; further: nearly all actives have a fitted effect of over 70% in size
Npr2 selectivity: antagonizes human Npr2, subtype selectivity check; hit rate 67% among 1,400; AID 1347046; shares compounds with hNpr1 antagonist; Potency, µM (doses to about 57.6 µM), for inactives: at the highest dose activity change, negative = inhibition, actives largely listed as inhibitors; HEK293 hNpr2 GloSensor cGMP luminescence, CNP-stimulated; calls by dose curve; further: nearly all actives have a fitted effect of over 70% in size
FLuc counter: inhibits firefly luciferase, false Npr1 antagonist flag | shares compounds with hNpr1 antagonist | purified FLuc enzyme, luminescence, Km substrate | Potency, µM (doses to about 57.6 µM), for the others: at the top dose activity change, negative = inhibition, most hits filed as inhibitors | hit rate 0.7% among 1,400 | AID 1347047; further: 0% is about no effect
GloSensor ctrl: control cell line activity, Npr1 antagonist counter-screen; shares compounds with hNpr1 antagonist; HEK293 GloSensor cGMP, SNP-stimulated, luminescence; Potency, µM (series often up to 57.6 µM), inactives show at the highest dose activity change, negative = inhibition, actives largely listed as inhibitors; hit rate 69% among 1,400; AID 1347051; calls by dose curve; further: on the % scale 0 is the no-effect control and ±100 the full control effect; nearly all actives have a fitted effect of over 70% in size
An asterisk follows results filed as active; [ ] = remark or other dose. Only some compounds are listed: those with a hit (about 11% of all), similar ones and a draw of the others. Unless noted, the call rests on the fitted dose curve; in most records, active means well fitted curve in the direction sought with a large enough effect; inconclusive means small, poorly fitted or top-dose-only effect, or another doubt; inactive means no such curve, though single readings can be large; an effect the other way counts as inactive or inconclusive. Potency means the concentration at half of the fitted maximal effect.

Screening CCC(=O)N1CCc2c(C(=O)NCc3cc(OC)ccc3OC)cccc21 returned Luciferase inh inactive, HEK293 tox inconclusive, hNpr1 antagonist -3% and 3T3 cytotox -18%.
`Clc1ccc(C2CN(c3cc(C4CC4)ncn3)CCO2)cc1` (stereo unspecified) gave Luciferase inh inactive, HEK293 tox 25µM*, hNpr1 antagonist 11µM*, 3T3 cytotox inconclusive, Npr1 antag conf 19µM*, Npr2 selectivity 22µM*, FLuc counter 0% and GloSensor ctrl 17µM*.
Screening CCCN1CCC2(Cc3ccccc3CN(C(=O)Cc3ccc(O)cc3)C2)C1 (stereo unspecified) returned HEK293 tox -10% and 3T3 cytotox inactive.
`O=c1ccc(N2CCC(NS(=O)(=O)c3ccccc3Cl)CC2)nn1CC1CC1` gave Luciferase inh inactive, HEK293 tox -39%, hNpr1 antagonist 13µM*, 3T3 cytotox inconclusive, Npr1 antag conf 27µM*, Npr2 selectivity 22µM*, FLuc counter -1% and GloSensor ctrl 24µM*.
`O=C(c1ccc(-n2ccnc2)cc1)N1CCC(c2[nH]ncc2-c2ccccc2)CC1` gave Luciferase inh inactive, HEK293 tox -22%, hNpr1 antagonist 11µM*, 3T3 cytotox inconclusive, Npr1 antag conf 22µM*, Npr2 selectivity 22µM*, FLuc counter 16% and GloSensor ctrl 5%.
`CS(=O)(=O)c1ccc(CN2CCOC[C@H]2c2ncc(-c3ccc(C(F)(F)F)cc3)[nH]2)cc1` gave Luciferase inh inactive, HEK293 tox inconclusive, hNpr1 antagonist 4% and 3T3 cytotox inconclusive.
For Cc1nsc(NC(=O)NC23CC4CC(C2)CC(C(C)C)(C4)C3)n1 the results were Luciferase inh inactive, HEK293 tox 32µM*, hNpr1 antagonist 13µM*, 3T3 cytotox inconclusive, Npr1 antag conf 31µM*, Npr2 selectivity 27µM*, FLuc counter -6% and GloSensor ctrl inconclusive.
`Cc1nc(N2CCC(NC(=O)Cc3ccccc3Cl)CC2)cc(C(F)(F)F)n1` gave Luciferase inh inactive, HEK293 tox inconclusive, hNpr1 antagonist 10µM*, 3T3 cytotox inconclusive, Npr1 antag conf 19µM*, Npr2 selectivity 17µM*, FLuc counter 2% and GloSensor ctrl 11µM*.
CSc1ccc(CNC(=O)C2CCN(c3cc(C(F)(F)F)ncn3)CC2)cc1 was read as Luciferase inh inactive, HEK293 tox inconclusive, hNpr1 antagonist 13µM*, 3T3 cytotox inconclusive, Npr1 antag conf 19µM*, Npr2 selectivity 22µM*, FLuc counter 4% and GloSensor ctrl 15µM*.
Cc1nn2c(c1-c1ccccc1Oc1ccccc1)N(Cc1ccc(C(=O)O)cc1)CCC2 was read as Luciferase inh inactive, HEK293 tox 45µM*, hNpr1 antagonist 2.8µM*, 3T3 cytotox 25µM*, Npr1 antag conf inconclusive, Npr2 selectivity inconclusive, FLuc counter 1%[86.2 µM] and GloSensor ctrl inconclusive.

Screening results (PubChem)
